# Source: the supplement of paper PMC9694430
# Tests used:
# Assay in all cases: thermal shift delta Tm vs DMSO control; higher = stronger stabilization (binding)
# Conditions in all cases: 12.5 µM; protein concentration 2 µM
# LOC_OS04G57630-cb004 = tested on: LOC_OS04G57630-cb004
# How it was run: (§1)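 Thermal shift values come from differential scanning fluorimetry on purified rice kinase domains made in E. coli, with melting temperatures obtained from Boltzmann fits. Samples of 19.5 μl held 2 μM kinase, 100 mM potassium phosphate pH 7.5, 150 mM NaCl, 10% glycerol, 5 × SYPRO Orange and compound in DMSO, and were heated from 25°C to 95°C at 0.05°C/s. Each shift is a triplicate mean relative to the DMSO-only protein sample.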
# LOC_OS05G07850-cb002 = tested on: LOC_OS05G07850-cb002
# How it was run: as §1
# LOC_OS05G16824-cb004 = tested on: LOC_OS05G16824-cb004
# How it was run: as §1
# LOC_OS05G28520-cb001 = tested on: LOC_OS05G28520-cb001
# How it was run: as §1
# LOC_OS05G30820-cb001 = tested on: LOC_OS05G30820-cb001
# How it was run: as §1
# LOC_OS05G43570-cb004 = tested on: LOC_OS05G43570-cb004
# How it was run: as §1
# LOC_OS06G16330-cb003 = tested on: LOC_OS06G16330-cb003
# How it was run: as §1
# LOC_OS06G22820-cb001 = tested on: T1, LOC_OS06G22820-cb001
# T1 sequence (whole entry): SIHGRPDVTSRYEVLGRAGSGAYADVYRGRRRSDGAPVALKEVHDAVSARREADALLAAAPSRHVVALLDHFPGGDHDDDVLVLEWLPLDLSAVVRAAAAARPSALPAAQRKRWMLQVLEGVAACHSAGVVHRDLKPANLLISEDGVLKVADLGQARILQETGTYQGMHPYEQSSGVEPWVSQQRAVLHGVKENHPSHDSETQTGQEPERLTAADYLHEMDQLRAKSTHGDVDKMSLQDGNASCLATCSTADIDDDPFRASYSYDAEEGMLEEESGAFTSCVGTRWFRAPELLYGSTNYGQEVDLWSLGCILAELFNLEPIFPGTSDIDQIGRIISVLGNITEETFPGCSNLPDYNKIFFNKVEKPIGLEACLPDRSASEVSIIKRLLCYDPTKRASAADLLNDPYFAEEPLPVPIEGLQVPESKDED
# How it was run: as §1
# LOC_OS07G06570-cb004 = tested on: LOC_OS07G06570-cb004
# How it was run: as §1
# LOC_OS07G07230-cb001 = tested on: LOC_OS07G07230-cb001
# How it was run: as §1
# 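Also: purified Escherichia coli-expressed rice kinase domain construct.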
# Sequence of LOC_OS06G16330-cb003 (as listed by the source): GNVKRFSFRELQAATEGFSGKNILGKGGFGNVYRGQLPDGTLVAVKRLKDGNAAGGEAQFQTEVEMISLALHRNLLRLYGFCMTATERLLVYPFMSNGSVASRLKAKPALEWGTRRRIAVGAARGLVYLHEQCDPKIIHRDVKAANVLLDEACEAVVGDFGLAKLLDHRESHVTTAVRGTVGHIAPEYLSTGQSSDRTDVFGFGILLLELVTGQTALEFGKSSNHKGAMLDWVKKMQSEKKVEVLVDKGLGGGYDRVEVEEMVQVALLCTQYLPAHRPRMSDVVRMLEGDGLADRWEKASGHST
Structure (SMILES),thermal shift delta Tm (LOC_OS04G57630-cb004) [°C],thermal shift delta Tm (LOC_OS05G07850-cb002) [°C],thermal shift delta Tm (LOC_OS05G16824-cb004) [°C],thermal shift delta Tm (LOC_OS05G28520-cb001) [°C],thermal shift delta Tm (LOC_OS05G30820-cb001) [°C],thermal shift delta Tm (LOC_OS05G43570-cb004) [°C],thermal shift delta Tm (LOC_OS06G16330-cb003) [°C],thermal shift delta Tm (LOC_OS06G22820-cb001) [°C],thermal shift delta Tm (LOC_OS07G06570-cb004) [°C],thermal shift delta Tm (LOC_OS07G07230-cb001) [°C]
c1cc(-c2cnn3cc(-c4ccc(OCCN5CCCCC5)cc4)cnc23)ccn1 [Dorsomorphin 2HCl],6.96,9.81,12.6,3.18,1.22,0.81,8.76,0.18,1.04,1.17
COc1cc2c(Oc3ccc(NC(=O)C4(C(=O)Nc5ccc(F)cc5)CC4)cc3F)ccnc2cc1OCCCN1CCOCC1,6.98,13.9,5.71,16,0.55,0.27,9.02,0.8,0.2,0.3
O=C(Nc1cccc(C(F)(F)F)c1)c1cccc2cc(Oc3cc(CO)ncn3)ccc12,0.45,-0.21,-4.53,0.52,0.8,0.31,-0.18,0.78,0.98,0.86
C[C@H]1CNC(=O)c2cnn3ccc(nc23)N[C@H](C)c2cc(F)ccc2O1,1.68,10.8,12.5,0.06,0.11,0.56,9.31,-0.23,1.57,0.8
CN(C)C[C@@H]1CCn2cc(c3ccccc32)C2=C(C(=O)NC2=O)c2cn(c3ccccc23)CCO1,-0.32,5.79,2.45,0.65,0.63,0.63,0.27,0.46,2.56,0.33
CO[C@H]1C[C@@H]2CC[C@@H](C)[C@@](O)(O2)C(=O)C(=O)N2CCCC[C@H]2C(=O)O[C@H]([C@H](C)C[C@@H]2CC[C@H](n3cnnn3)[C@H](OC)C2)CC(=O)[C@H](C)/C=C(\C)[C@@H](O)[C@@H](OC)C(=O)[C@H](C)C[C@H](C)/C=C/C=C/C=C/1C [Zotarolimus(ABT-578)],0.76,0.65,-0.34,0.87,0.57,1.17,-0.09,0.92,1.43,-0.08
CCOC(=O)c1cnc2ccc(-c3cncc(NS(=O)(=O)c4ccccc4)c3)cn12,0.28,3.75,1.63,0.65,0.47,0.51,2.32,0.38,0.45,0.1
C#Cc1cccc(Nc2ncnc3cc(OCCOC)c(OCCO)cc23)c1,0.14,8.23,0.76,-0.52,0.4,0.13,3.5,0.25,0.7,-0.14
CN1CC[C@H](c2c(O)cc(O)c3c(=O)cc(-c4ccccc4Cl)oc23)[C@H](O)C1 [Flavopiridol (Alvocidib)],0.36,5.16,2.71,-0.27,0.85,0.07,3.19,1.43,0.96,0
CC(=O)O/N=C1/C(c2c(O)[nH]c3cc(Br)ccc23)=Nc2ccccc21 [BIO-acetoxime],0.24,7.48,4.45,-0.58,1.03,-0.53,2.52,-0.05,0,0.92
COc1cc2c(c(OC)c1OC)-c1c(cc3c(c1OC)OCO3)CC(C)C(C)C2 (stereo not given) [Schisandrin B (Sch B)],0.17,1.23,-1,0.63,0.52,0.14,-0.39,0.43,1.21,-0.17
CCNC(=O)Nc1ccc(-c2nc(N3CCOC[C@@H]3C)c3c(n2)C(C)(C)S(=O)(=O)C3)cc1,-0.03,1.34,0.19,0.25,0.2,0.77,-0.15,0.67,1.9,0.66
C=CC(=O)Nc1cc(Nc2nccc(-c3c[nH]c4ccccc34)n2)c(OC)cc1N(C)CCN(C)C,0.51,11,-1.05,0.61,0.72,0.75,6.67,0.58,1.6,0.9
CC(C)(C)c1cc(NC(=O)Nc2ccc(Oc3ccnc4[nH]c(=O)cnc34)cc2F)n(-c2ccccc2)n1,10.3,12.5,0.62,0.57,0.39,0.48,5.36,0.49,1.22,-0.1
COc1ccc2c(c1)[C@]1(C[C@H]1c1ccc3c(/C=C/c4ccc(CN5C[C@@H](C)O[C@@H](C)C5)cc4)n[nH]c3c1)C(=O)N2,7.27,12.3,9.09,0.02,-0.63,0.5,11.6,0.46,0.63,-0.28
Cc1cn(-c2cc(NC(=O)c3ccc(C)c(Nc4nccc(-c5cccnc5)n4)c3)cc(C(F)(F)F)c2)cn1 [Nilotinib (AMN-107)],-0.2,-0.28,-8.56,0.53,0.44,0.26,-0.09,0.72,0.96,0.47
Clc1ccc(C2(c3ccc(-c4cn[nH]c4)cc3)CCNCC2)cc1,0.35,1.23,-0.22,0.22,0.51,1.87,0.19,0.61,1.01,0.03
